uPA generation: qHTS for Inhibitors of Cell Surface uPA Generation; Potency, µM (titrated, usually from 38.3 µM), usual class: inhibitors; 330,000 compounds, 0.31% hits; cell surface uPA generation assay, qHTS; AID 540303, 2011; active means well fitted inhibition curve with a large enough effect; inconclusive means small, poorly fitted or top-dose-only effect; inactive means no such curve, though single readings can be large or run the other way; tested in mouse RAW 264.7 cells; further: nearly all actives have a fitted effect of over 55% in size
GLP-1R agonist: qHTS of GLP-1 Receptor Agonists. Potency, µM (titrated, usually from 45.6 µM), most hits filed as activators. Glucagon-like peptide 1 receptor (Homo sapiens), P43220. AID 624172, 2012. HEK293 GLP-1R CRE-luciferase, luminescence, 4-6 h; cells express a hypersensitive GLP-1R form. 380,000 compounds, 0.007% hits
Target sequence (P43220 whole entry, looked up): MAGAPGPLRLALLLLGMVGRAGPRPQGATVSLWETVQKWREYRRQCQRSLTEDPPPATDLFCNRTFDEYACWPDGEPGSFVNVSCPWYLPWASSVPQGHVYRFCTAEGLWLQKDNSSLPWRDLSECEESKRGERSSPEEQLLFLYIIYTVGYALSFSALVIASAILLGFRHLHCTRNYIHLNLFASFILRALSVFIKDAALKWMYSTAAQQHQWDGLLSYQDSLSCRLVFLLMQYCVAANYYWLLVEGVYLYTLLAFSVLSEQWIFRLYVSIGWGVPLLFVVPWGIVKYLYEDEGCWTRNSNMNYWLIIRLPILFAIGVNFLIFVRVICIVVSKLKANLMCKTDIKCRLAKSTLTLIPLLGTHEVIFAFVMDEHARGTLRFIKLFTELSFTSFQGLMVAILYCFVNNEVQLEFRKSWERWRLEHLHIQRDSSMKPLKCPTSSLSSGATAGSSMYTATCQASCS
Mm-Cpn inhibitor: Inhibitors of TCP-1 ring complex (TRiC) of Methanococcus maripaludis (MmCpn): qHTS; purified Mm-Cpn ATPase, ADP Transcreener TR-FRET; Potency, µM (top dose mostly 76.9 µM), most hits filed as inhibitors; 330,000 compounds, 0.031% hits; AID 504842, 2011; further: nearly all actives have a fitted effect of over 80% in size
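Compound-treated chaperonin, 25 nM final, turns over 10 uM ATP at 37°C for 30 min following a 10 min preincubation; ADP generated competes with ADP-d2 for Eu-cryptate antibody, lowering FRET.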
GLP-1R inv ag: qHTS of GLP-1 Receptor Inverse Agonists (Inhibition Mode). Potency, µM (top dose mostly 38.3 µM), usual class: inhibitors. HEK293 GLP-1R CRE-luciferase, luminescence, 24 h; GLP-1R form is constitutively active. AID 624417, 2012. 410,000 compounds, 1.6% hits. Glucagon-like peptide 1 receptor (Homo sapiens), P43220; further: nearly all actives have a fitted effect of over 55% in size
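Inverse agonism was detected as reduced cAMP-driven luciferase luminescence after 24 h compound treatment. The cells were HEK293 clones expressing constitutively active human GLP-1R with the reporter. Reporter-only and GPR119 cell lines served as counterscreen controls.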
GLP1R cytotox: qHTS of GLP-1 Receptor Inverse Agonists: Cytotox Screen; AID 624418, 2012; Potency, µM (highest dose often 38.3 µM), usual class: inhibitors; 410,000 compounds, 0.13% hits; HEK293 cAMP-luciferase reporter cells, luminescence, 24 h;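 further: loss of luciferase light is scored as toxicity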
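Step one: seed cells (200 cells/uL, DMEM with 10% Nu serum, 1% pen-strep). Step two: 12-hour incubation at 37 deg C. Step three: pin 23 nL compound, incubate 24 hr. Step four: add luciferase reagent, read luminescence 12 min later.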
CCT chaperon mod: High-Throughput Screening for Modulators of Cytosolic Chaperonin Activity | activity change, % (test concentration not listed), hits read low | 360,000 compounds, 0.3% hits | AID 651819, 2012 | purified chaperonin ATPase assay, HTRF ADP detection, 30 min; in the data active means activity change below about -30%
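TRiC at 40 or 20 nM final (batch-dependent) in 30 mM Tris pH 7.4, 100 mM KCl, 5 mM MgCl2, 1 mM DTT, with compound at single 76 uM and 10 uM ATP, 30 min at 37 deg C. ADP detected by HTRF Transcreener, 665/615 ratio.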
Numbers stand for hits; – = inactive; ? = inconclusive; · = not tested or not shown. An excerpt weighted towards active compounds, which were near 2.2% of everything screened. Unless noted, the call rests on the fitted dose curve; in most records, active means well fitted curve in the direction sought with a large enough effect; inconclusive means small, poorly fitted or top-dose-only effect, or another doubt; inactive means no such curve, though single readings can be large; an effect the other way counts as inactive or inconclusive.

SMILES	uPA generation	GLP-1R agonist	Mm-Cpn inhibitor	GLP-1R inv ag	GLP1R cytotox	CCT chaperon mod
COc1ccccc1NC(=O)c1cc2n(n1)C(C(F)(F)F)CC(c1ccc3c(c1)OCO3)N2 (stereo not drawn)	–	–	–	2µM	–	–
COc1ccc(OC)c(C2c3c(-c4ccc(Br)cc4)n[nH]c3C(=O)N2c2ccc(Cl)cc2)c1 (stereo not drawn)	·	–	·	–	–	·
Cc1ccc(O)c(N=NC2=C(O)CC(C)(C)CC2=O)c1	–	–	–	?	13µM	–
CN1C[C@@H]2C(c3ccc(C(F)(F)F)cc3)C3(c4ccc(C#N)cc4)CC2(C3)[C@H]1c1ccccc1 (stereo partly drawn)	–	–	–	10µM	–	–
COC(=O)c1ccc(OC)c(CN2CCCN(Cc3ccc(F)cc3)S2(=O)=O)c1	–	–	?	10µM	–	–
COC(=O)c1ccccc1NC(=O)c1ccc2c(c1)CCN2S(C)(=O)=O	·	·	·	–	–	·
Cn1c(CCN2CCCC2)nc2cc(NS(=O)(=O)c3ccc(Cl)cc3)ccc21	?	–	–	–	–	–
O=S1(=O)c2ccc(Br)cc2N2CCC[C@@H]2CN1Cc1ccc(Cl)cc1	?	–	·	?	–	–
O=C(CCl)Nc1ccc(-c2ccccc2)cc1	?	–	–	10µM	?	–
CC1CCN(C(=O)c2cc3ccccc3o2)CC1	–	–	–	?	–	-36
Cc1ccc(C2=NN(C(=O)CCl)C(c3cccs3)C2)o1 (stereo not drawn)	–	–	–	3.16µM	?	–
CC(C)c1ccccc1NC(=O)COC(=O)c1c2c(nc3ccccc13)CCN(Cc1ccccc1)C2	–	–	–	10µM	–	–
C/C(=N/Nc1ccc([N+](=O)[O-])cc1)c1c[nH]c2ccccc12	?	–	–	2.5µM	–	–
Cc1cc(C)c(S(=O)(=O)N2CCN(S(=O)(=O)N3CCCCCC3)CC2)c(C)c1	–	–	–	–	–	–
Cn1nnnc1SCCNCc1ccccc1OCc1ccccc1Cl	–	–	–	?	?	–
CN(C)S(=O)(=O)c1ccc(NC(=O)N2CCN(c3cccc(C(F)(F)F)c3)CC2)cc1	–	–	–	3.5µM	–	–
COC(=O)c1[nH]c2ccc(Br)cc2c1NC(=O)CN1CCCc2ccccc21	–	–	–	10µM	–	–
COC(=O)c1sc(S(=O)(=O)N2CCN(c3ccccc3F)CC2)c(C(=O)OC)c1C	–	–	–	11.2µM	?	–
CCC(=O)N(Cc1cc2cc(C)c(C)cc2[nH]c1=O)C1CCCCC1	–	–	–	10µM	–	–
O=C(NCC(c1cccs1)N1CCOCC1)c1cn(-c2ccccc2)nc1-c1ccccc1 (stereo not drawn)	–	–	–	10µM	–	–
C=CC[C@@H]1/C=C(\C)C[C@H](C)C[C@H](OC)[C@H]2O[C@@](O)(C(=O)C(=O)N3CCCC[C@H]3C(=O)O[C@H](/C(C)=C/[C@@H]3CC[C@@H](O)[C@H](OC)C3)[C@H](C)[C@@H](O)CC1=O)[C@H](C)C[C@@H]2OC	·	–	·	·	·	·
CCN(CC)c1ccc(C(=O)NC(=S)N2CCN(Cc3ccc4c(c3)OCO4)CC2)cc1	–	–	–	10µM	–	–
Cc1ccc(-c2nnc(SCC(N)=O)nc2-c2ccc(C)cc2)cc1	–	–	–	–	–	–
CCCCn1c(N)c(N(CCOC)C(=O)COC(=O)COc2cc(C)ccc2Cl)c(=O)[nH]c1=O	–	–	–	–	–	–
CCN1C(=O)C2(c3ccccc31)c1c(oc3ccc(C)cc3c1=O)C(=O)N2CCCOC(C)C (stereo not drawn)	·	·	·	–	–	·
SMILES	uPA generation	GLP-1R agonist	Mm-Cpn inhibitor	GLP-1R inv ag	GLP1R cytotox	CCT chaperon mod
COc1ccc(Br)cc1C1C(C(=O)Nc2ccc(C)cc2C)=C(C)Nc2ncnn21 (stereo not drawn)	·	–	·	–	–	·
Cc1ccc(C)c(Cn2c(SCC(=O)N(C)Cc3ccccc3)nc3ccccc32)c1	·	·	·	?	–	·
COc1cccc(N2CCN(C(=O)C3Cc4ccccc4N3C(C)=O)CC2)c1 (stereo not drawn)	·	·	·	–	–	·
O=C(Cc1ccccc1)NNC(=O)Nc1cccc(Cl)c1	–	–	–	?	–	–
CC1CCN(S(=O)(=O)c2ccc3c(c2)CCN3C(=O)Nc2ccccc2Br)CC1	·	·	·	–	–	·
CSc1ccc(S(=O)(=O)N2c3ccccc3CC2C)cc1 (stereo not drawn)	?	–	–	5µM	–	–
N/C(=N\OC(=O)N1CCOCC1)c1ccc(Br)cc1	10µM	–	–	?	?	–
CC(C)c1cnc2c(c1SCc1cccc(C(F)(F)F)c1)c(=O)n(C)c(=O)n2C	·	·	·	–	–	·
CCOP(=O)(OCC)C(NC(=O)Nc1cccc(Cl)c1)C(N)=O (stereo not drawn)	–	–	–	–	–	–
COc1ccc(CN2CCN(Cc3nc4ccccc4s3)CC2CCO)c(C)c1C (stereo not drawn)	?	–	–	7.94µM	?	–
CN(C)c1ccc(/C=C2/C[N+](C)(C)C/C(=C/c3ccc(N(C)C)cc3)C2=O)cc1	–	–	·	–	8.9µM	–
CN(Cc1cnn(-c2ccccc2)c1)C(=O)c1cccc(S(=O)(=O)N(C)c2ccccc2)c1	·	–	·	10µM	–	–
O=C(Nc1ccc(F)c(Cl)c1)Nc1csc2ccccc12	–	–	–	?	?	–
COc1ccc(/C(C)=C2\SC(=S)N(CCC(=O)O)C2=O)cc1	·	–	–	–	–	–
Cc1cc(N2CCC(C(=O)Nc3ccc(F)cc3)CC2)nc(-c2ccccc2)n1	–	–	–	10µM	–	–
Cc1cc(Nc2cccc(Cl)c2)nc2ccc(NC(=O)c3cncc(Br)c3)cc12	·	–	·	2µM	?	·
CCC(=O)N1CCc2cc(S(=O)(=O)CCC(=O)NC3CCCCC3)ccc21	–	–	–	–	–	-75
CCOc1cc(CNCCO)cc(Br)c1OCc1ccccc1	–	–	–	6.3µM	–	–
c1ccc(OCCOCCN2CCN(C(c3ccccc3)c3ccccc3)CC2)cc1	–	–	–	7.1µM	?	–
COc1ccc(OC)c(NC(=O)C2CCCN(S(=O)(=O)c3ccc4[nH]c(=O)ccc4c3)C2)c1 (stereo not drawn)	·	·	·	–	–	·
Cc1ccc(S(=O)(=O)c2nnn3c2nc(N2CCC(C)CC2)c2cc(Cl)ccc23)cc1C	·	·	·	–	–	·
CCCC(=O)O[C@]1(C(=O)COC(=O)CC)[C@@H](C)C[C@H]2[C@@H]3CCC4=CC(=O)C=C[C@@]4(C)[C@@]3(F)[C@H](O)C[C@@]21C	·	–	·	·	·	·
CCc1ccccc1NC(=O)Nc1ccc2c(c1)N(CC)C(=O)c1ccccc1S2	·	·	·	5µM	–	·
C=CCOc1c(Cl)cc(CNc2ccc(N(C)C)cc2)cc1OC	·	–	16µM	–	–	–
CCc1ccc(NC(=O)c2ccc3c(c2)c(C)c(C)n3Cc2ccccc2)cc1	·	·	·	?	–	·
